Assay outcomes as filed in PubChem.
D1 agonist: human D1 receptor agonism; actives 1% (n = 360,000); activation, % at 2 µM; HEK293 T-REx D1 cells, calcium flux, agonist mode; AID 504660; P21728
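Tetracycline-induced HEK293 TREx D1 cells, force-coupled to calcium signalling, were dye-loaded with a no-wash calcium kit. Compound was pin-added after a 10 s baseline. Fluorescence was read kinetically at 1 cycle/s for 180 s, with calcium rises flagged as agonism.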
USP1 inh: USP1/UAF1 (human) deubiquitinase inhibition; O94782; recombinant USP1/UAF1, Ub-Rhodamine cleavage fluorescence; Potency, µM (series often up to 57.1 µM), most hits filed as inhibitors; actives 0.23% (n = 390,000); active = well fitted inhibition curve with a large enough effect; inconclusive = small, poorly fitted or top-dose-only effect; inactive = no such curve, though single readings can be large or run the other way; also: nearly all actives have a fitted effect of over 60% in size
Target sequence (O94782 whole entry, looked up): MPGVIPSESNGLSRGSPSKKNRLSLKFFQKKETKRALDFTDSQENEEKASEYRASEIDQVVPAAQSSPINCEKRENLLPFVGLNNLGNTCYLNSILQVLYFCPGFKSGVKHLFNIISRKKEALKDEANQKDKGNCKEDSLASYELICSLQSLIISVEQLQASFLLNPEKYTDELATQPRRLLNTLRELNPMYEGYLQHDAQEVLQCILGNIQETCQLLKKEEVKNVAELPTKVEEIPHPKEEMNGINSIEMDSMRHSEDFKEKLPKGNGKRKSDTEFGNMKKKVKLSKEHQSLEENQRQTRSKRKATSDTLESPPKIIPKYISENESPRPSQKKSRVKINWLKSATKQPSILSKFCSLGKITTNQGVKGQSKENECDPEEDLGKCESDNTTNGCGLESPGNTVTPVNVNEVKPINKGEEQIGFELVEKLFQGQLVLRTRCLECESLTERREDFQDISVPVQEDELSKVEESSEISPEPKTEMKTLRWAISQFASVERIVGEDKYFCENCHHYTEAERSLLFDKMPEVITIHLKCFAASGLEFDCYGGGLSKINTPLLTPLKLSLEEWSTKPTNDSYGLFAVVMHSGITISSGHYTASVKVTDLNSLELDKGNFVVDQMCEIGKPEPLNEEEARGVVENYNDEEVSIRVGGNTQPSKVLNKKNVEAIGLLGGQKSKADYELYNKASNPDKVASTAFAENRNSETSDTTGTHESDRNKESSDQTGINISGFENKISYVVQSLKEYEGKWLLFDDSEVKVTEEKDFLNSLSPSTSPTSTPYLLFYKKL
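In this screen, compounds sit with the deubiquitinase complex (1nM) for 15 min at room temperature before Ub-Rho is added at 150nM final. Fluorescence rise is then followed for 6 reads every 60 seconds.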
TRHR PAM: allosterically enhances the human TRH receptor | actives 0.66% (n = 360,000) | enhancement, % at 2 µM | TRHR cells, fluo-8 calcium fluorescence, EC20 TRH enhancement | P34981 | AID 493056; in the data active = enhancement above about 30%
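Enhancer read-out: after compound pinning and an initial kinetic agonist-mode read, an EC20 of TRH (10 nM final) was injected and fluo-8 calcium signal (Ex 480/Em 530) followed at 1 s/cycle for 100 cycles in TRHR-expressing cells.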
TRHR ag: agonists of human TRH receptor. activation, % at 2 µM. P34981. actives 0.18% (n = 360,000). TRHR cells, calcium flux fluo-8, FDSS agonist mode
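Read-out: compound-evoked intracellular calcium rise in TRHR cells, fluo-8 dye, kinetic FDSS fluorescence at 1 s/cycle following a 10-cycle baseline. Cells cultured overnight before dye loading (30 min–1.5 h, RT).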
D1 antagonist: human D1 dopamine receptor antagonism. P21728. HEK293 TREx D1 cells, calcium flux, dopamine EC80; hits give low values. activity change, negative = inhibition, % at 10 µM. actives 3.2% (n = 360,000). AID 504652; in the data active = activity change below about -30%
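Tetracycline-induced HEK293 Trex D1 cells, force-coupled to calcium, dye-loaded; compounds added and read 180 s, then EC80 dopamine added and calcium flux tracked kinetically another 180 s.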
D1 potentiator: human D1 dopamine receptor positive modulation; actives 0.036% (n = 360,000); P21728; AID 504651; HEK293 TREx D1 cells, calcium flux, dopamine EC20 potentiation; potentiation, % at 10 µM; in the data active = potentiation above about 30%
Large screens that a line does not name were inactive; ! = not active in a repeat. Hits are enriched below; roughly 4.4% of the tested compounds scored in any of these assays. Rule as the data show it, unless noted: active = activation above about 30%; inactive = the rest.

Cc1ccc(-n2nc(C)c3c(C(=O)Nc4ccc(Br)c(C)c4)cc(C)nc32)cc1	none
COc1ccc(NC(=O)C2CCCN(S(=O)(=O)c3ccc4[nH]c(=O)ccc4c3)C2)cc1Cl (configuration not stated)	none
COc1ccc(NC(=O)CN2CCC(C(N)=O)(N3CCCCC3)CC2)c(OC)c1	D1 antagonist -37.2
CCNC(C(=O)c1c[nH]c2c(CC)cccc12)c1ccccc1 (configuration not stated)	D1 agonist 63.0
CC(NC(=O)CCC(=O)NC(C)c1ccccc1)c1ccccc1 (configuration not stated)	none
O=C(Nc1ccc(CN2CCOCC2)cc1)c1ccco1	D1 antagonist -35
COc1ccnc(N=CNOCc2cccc(Cl)c2Cl)c1C#N	D1 antagonist -58
CCOc1ccc(Nc2nc(N)c(C(=O)c3ccccc3Cl)s2)cc1	none
COc1cccc2c1ncc1c(-c3ccc(C)cc3)nn(-c3ccc(F)cc3)c12	none
CN1CCN(C2Cc3ccccc3Sc3ccc(Cl)cc32)CC1 (configuration not stated)	D1 antagonist -105.2
CC(OC(=O)c1c2c(nc3ccccc13)/C(=C\c1ccc3c(c1)OCO3)CCC2)C(=O)Nc1ccc(S(N)(=O)=O)cc1 (configuration not stated)	USP1 inh inconclusive, TRHR ag 96.4
CN1/C(=C\C(=O)COC(=O)Cn2nnc(-c3ccccc3)n2)C(C)(C)c2ccccc21	D1 antagonist -35
Cc1cc(C2=NNC(=Nc3ccccc3)SC2)c(C)n1C	D1 antagonist -32
COc1ccc(N2CC(C(=O)Nc3ccc(NC(C)=O)cc3)CC2=O)cc1 (configuration not stated)	none
COc1cccc(NS(=O)(=O)c2ccc3c(c2)CCN3C(C)=O)c1	none
COc1ccccc1CNc1ncc(-c2ccccc2)n1C	D1 antagonist -49
CCCCNc1nc2c(c(=O)n(Cc3ccc(Cl)c(Cl)c3)c(=O)n2C)n1C	none
Cc1ccc(S(=O)(=O)Nc2cc(C(F)(F)F)ccc2N2CCOCC2)c(C)c1	none
COc1cc(NC(=O)NCCN2CCN(c3ccc(Cl)cc3)CC2)ccc1C	D1 agonist 63.9
FC(F)(F)c1ccc(C2=Nc3ccccc3NC(c3cccs3)=N2)cc1	USP1 inh inconclusive
COc1ccc(NC(=O)CN2CCC(n3c(C)nc4cc(F)ccc43)CC2)c(OC)c1	none
Cc1[nH]cnc1CSCc1ccc(Cl)cc1	D1 agonist 35.8
Cc1cc2[nH]c3c(=O)n(Cc4ccccc4F)ncc3c2s1	D1 antagonist -71.6! (no result: USP1 inh)
CC(C)(C)c1cc(CCC(=O)NNC(=S)NC(=O)c2ccccc2)cc(C(C)(C)C)c1O	D1 agonist 132.5, D1 antagonist -66.3
COc1ccc(C2C(C(N)=O)=C(C)Nc3nc(SCc4ccccc4Cl)nn32)cc1OC (configuration not stated)	none
Cc1cc(C)c(C#N)c(SCc2nnc(-c3ccccc3[N+](=O)[O-])o2)n1	D1 agonist 38
Cc1cc(NC(=O)C2CCN(C(=O)c3ccco3)CC2)ccc1Br	D1 antagonist -37
Cc1ccc(N(C)S(=O)(=O)c2ccc(-c3coc(C)n3)cc2)cc1	D1 antagonist -38.6
N#Cc1nc(Nc2ccc(F)cc2)nc(NC2CCCC2)n1	none (no result: USP1 inh)
COC(=O)c1cc(NC(=O)c2cccs2)ccc1N1CCOCC1	none
CN1CCN(C2Cc3ccccc3Sc3cc(C(F)(F)F)ccc32)CC1 (configuration not stated)	none (no result: D1 agonist, TRHR PAM, TRHR ag, D1 antagonist, D1 potentiator)
COC(=O)c1ccc(COn2nnc3ccccc32)cc1	D1 antagonist -35
Cc1ccc(CSC(Nc2ccc(F)cc2)=C(C#N)C#N)cc1	D1 antagonist -36
Cc1ccc(-n2ncc(C(=O)NCCN3CCCC3)c2C2CCN(C(=O)OC(C)(C)C)CC2)cc1	none
CCOc1ccccc1CNC(=O)CCC(=O)N1CCSc2ccccc21	none
Cc1ccc(CNC(=O)c2ccc(N3Cc4ccccc4Oc4ncccc43)s2)cc1	none
Cc1cc2oc(C(=O)N(Cc3ccco3)Cc3ccccc3Cl)c(C)c2cc1C	TRHR PAM 41.4
CCOC(=O)C(CCCOc1cccc(CC)c1)C(=O)OCC	none
Cc1nn(-c2ccccc2)c(C)c1/C=N/NC(=O)CSc1nnc(SCc2ccccc2Cl)s1	none
CN(C)S(=O)(=O)c1ccc(S(=O)(=O)N2CCN(CCC#N)CC2)cc1	D1 antagonist -33
CC(=O)N(C1=C(Cl)C(=O)c2ccccc2C1=O)C1CCCCC1	USP1 inh inconclusive, D1 antagonist -34.8
O=C(Nc1nnc(-c2cccnc2)s1)c1cccs1	none
Oc1ccc2ccc3[nH]cnc3c2c1	none
COc1ccc(CCNC(=O)c2ccc3c(c2)CCN3S(=O)(=O)c2ccccc2)cc1OC	none
Cc1ccc(NC(=O)C2CC(=O)N/C(=N/N=C/c3ccco3)S2)cc1C (configuration not stated)	D1 antagonist -83
CC(C)(C)c1cc(=O)[nH]c(SCc2ccccc2Cl)n1	none
COC(=O)C(CC(C)C)Oc1ccc2c(C)cc(=O)oc2c1 (configuration not stated)	TRHR PAM 36
COc1ccc(Cl)cc1NC(=O)NC1CCCCC1	TRHR PAM 32
O=C(NCCNc1nccc(C(F)(F)F)n1)c1cccc(C(F)(F)F)c1	D1 antagonist -33.9
CCN(CC)C(=O)Cn1nnc2sc(-c3ccccc3)cc2c1=O	none
CC(C)(C)c1ccc(OCC(=O)Nc2ccc(S(=O)(=O)Nc3ncccn3)cc2)cc1	none
Cc1ccc2oc(C(=O)Nc3c(C(=O)c4ccc(C)c(F)c4)oc4ccccc34)cc(=O)c2c1	none
O=c1c2cc3c(cc2nc2sc(Nc4cccc([N+](=O)[O-])c4)nn12)OCO3	USP1 inh inconclusive
